Drawing on PubChem BioAssay (NCATS), this text covers Potency, outcome and max response for five compounds.

A number with no mark means an inactive call. Inconclusive results are not listed. Activity calls are given as the source filed them. Calls follow the shape of the dose curve; as a rule, active = well fitted curve in the direction sought with a large enough effect; inconclusive = small, poorly fitted or top-dose-only effect, or another doubt; inactive = no such curve, though single readings can be large; an effect the other way counts as inactive or inconclusive.

Assay [1] in a line: P-glycoprotein substrates identified in KB-8-5-11 adenocarcinoma cell line, qHTS therapeutic library screen (AID 1346987). Also: nearly all actives have a fitted effect of over 65% in size. Also: potency is read from the fitted curve at half-maximal effect. The method, boiled down: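 Compounds are pinned in dose-response onto KB-8-5-11 cells (500 cells/well, colchicine-free medium) and left 72 h at 37 degree C. CellTiter-Glo luminescence then yields AC50 values.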
The target in assay [2] is Calcium and integrin-binding protein 1 (Homo sapiens) (UniProt Q99828). Put plainly: Primary qHTS for Identification of Calcium Integrin Binding Protein 1 (CIB1) Competitor (AID 1508620).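 Also: GST tagged CIB1 binding a fluorescein labelled alphaIIb integrin peptide tracer; top concentration of the series differs between compounds; % is scaled to controls: 0 for no effect and ±100 for the full control effect.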 A digest of the protocol: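 Fluorescence polarization competition: CIB1-GST (1 uM final) preincubated with compound 15 min at room temperature, then FITC-labeled alphaIIb peptide (100 nM final) added for another 15 min. Polarization read at Ex 480/Em 540.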

Assay [3] in a line: Primary qHTS for inhibitors of nuclear receptor binding SET domain protein 2 (NSD2) in an isogenic RCH-ACV NSD2 p.E1099K mutant (9B) (AID 1645876). Also: nearly all actives have a fitted effect of over 70% in size. Also: potency is read from the fitted curve at half-maximal effect.
The target of assay [4] is Phospholipid hydroperoxide glutathione peroxidase GPX4 (Homo sapiens) (UniProt P36969). Put plainly: Primary qHTS Assay for Inhibitors of Recombinant Selenoprotein Glutathione Peroxidase 4 (GPX4) (AID 1845192). Also: % is scaled to controls: 0 for no effect and ±100 for the full control effect; nearly all actives have a fitted effect of over 65% in size. The method, boiled down: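 qHTS, GR-coupled: GPX4 200 nM + cpd 30 min RT → GSH 1 mM, NADPH 0.5 mM, GR 100 nM → CHP 0.5 mM start; fluor 340/450 at t0 and t15 min; no-enzyme wells as control.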

For assay [5], the target named is Luciferin 4-monooxygenase (Photinus pyralis) (UniProt P08659). The experiment in a line: Primary firefly luciferase (FLuc) qHTS assay for identification of artifact compounds. (AID 1845220). Also: nearly all actives have a fitted effect of over 60% in size. As to conditions: outcome: dose series up to 54.1 µM unless noted. A digest of the protocol:
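qHTS, 15 min compound preincubation with substrate (10 uM luciferin, 10 uM ATP) at RT, then 10 nM FLuc; 5 min; luminescence; % inhibition vs no-enzyme/DMSO controls, 4-parameter Hill fit.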

In assay [6] the test system is Nanoluciferase (engineered Oplophorus gracilirostris luciferase). The experiment in a line: Primary Nanoluciferase (NLuc) qHTS assay for identification of artifact compounds. (AID 1845222). The method, boiled down:
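Luminescence read-out of secreted NLuc in S16 cell conditioned medium (1:55); compounds tested with 15 min RT preincubation, then Nano-Glo substrate 1:100, 5 min. % inhibition vs no-enzyme and DMSO controls, 4-parameter Hill fit.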

A further assay concerns CRL-7250. Put plainly: Cytotoxic Profiling of Annotated Libraries Using Quantitative High-Throughput Screening (AID 1296008). Also: nearly all actives have a fitted effect of over 60% in size. Also: potency is read from the fitted curve at half-maximal effect. As to max response: % is scaled to controls: 0 for no effect and ±100 for the full control effect. As to conditions: Five cell lines viability, CellTiter-Glo ATP luminescence, 48-72 h; max response: stronger effect = lower value. The method, boiled down:
(§1)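 Compounds were pin-transferred onto cells and incubated 48 or 72 hr at 37 degree Celsius, 95% humidity. CellTiter-Glo was added, plates sat 10 min at room temperature, then ATP-coupled luminescence was imaged as the viability read-out.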

For a further assay, the system named is HEK293. Described as above. As to conditions: Five cell lines viability, CellTiter-Glo ATP luminescence, 48-72 h; max response: stronger effect = lower value. The method, boiled down: as §1
The next assay concerns HaCat. The assay is described as above. As to conditions: Five cell lines viability, CellTiter-Glo ATP luminescence, 48-72 h; max response: stronger effect = lower value. The method, boiled down:
as §1

A further assay concerns NIH3T3. The description is as above. Particulars: Five cell lines viability, CellTiter-Glo ATP luminescence, 48-72 h; max response: stronger effect = lower value. A digest of the protocol: as §1
For another assay, the system named is C33A. Put plainly: Primary qHTS to identify gynecologic anti-cancer compounds using libraries of approved drugs and bioactive compounds (AID 1345084). Also: nearly all actives have a fitted effect of over 55% in size. Also: potency is read from the fitted curve at half-maximal effect. Particulars: Gynecologic cancer cell panel viability, ATPlite luminescence, 48 h; series mostly up to 57.5 µM. A digest of the protocol:
(§2)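 48 h compound exposure at 37 C, 5% CO2; five-point qHTS. ATPlite luminescence readout of cell ATP.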

The test system of another assay is CAOV3. The assay is described as above. Particulars: Gynecologic cancer cell panel viability, ATPlite luminescence, 48 h; series mostly up to 57.5 µM. The method, boiled down:
as §2

In another assay the test system is CASKI. Described as above. Particulars: Gynecologic cancer cell panel viability, ATPlite luminescence, 48 h; series mostly up to 57.5 µM. The method, boiled down: as §2
A further assay concerns Es-2. The description is as above. As to conditions: Gynecologic cancer cell panel viability, ATPlite luminescence, 48 h; series mostly up to 57.5 µM. The method, boiled down: as §2
A further assay concerns Hek293T. The description is as above. Particulars: Gynecologic cancer cell panel viability, ATPlite luminescence, 48 h, control line for the selectivity index; series mostly up to 57.5 µM. A digest of the protocol: as §2
The next assay deals with JEG-3. Described as above. As to conditions: Gynecologic cancer cell panel viability, ATPlite luminescence, 48 h; series mostly up to 57.5 µM. A digest of the protocol:
as §2

A further assay relates to OV90. The assay is described as above. As to conditions: Gynecologic cancer cell panel viability, ATPlite luminescence, 48 h; series mostly up to 57.5 µM. The method, boiled down: as §2
Another assay concerns PA-1. Described as above. As to conditions: Gynecologic cancer cell panel viability, ATPlite luminescence, 48 h; series mostly up to 57.5 µM. A digest of the protocol:
as §2

The subject of another assay is Tov-21-G. The assay is described as above. Particulars: Gynecologic cancer cell panel viability, ATPlite luminescence, 48 h; series mostly up to 57.5 µM. A digest of the protocol:
as §2

In the next assay the test system is Tov112D. Described as above. As to conditions: Gynecologic cancer cell panel viability, ATPlite luminescence, 48 h; series mostly up to 57.5 µM. A digest of the protocol:
as §2

Chain of Phospholipid hydroperoxide glutathione peroxidase GPX4 (Homo sapiens) (P36969 whole entry, looked up): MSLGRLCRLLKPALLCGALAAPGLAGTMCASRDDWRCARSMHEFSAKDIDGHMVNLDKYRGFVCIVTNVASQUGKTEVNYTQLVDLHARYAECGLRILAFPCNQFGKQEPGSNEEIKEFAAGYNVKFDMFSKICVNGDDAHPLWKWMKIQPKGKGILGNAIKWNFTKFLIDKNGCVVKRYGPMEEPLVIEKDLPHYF
Chain of Calcium and integrin-binding protein 1 (Homo sapiens) (Q99828 whole entry, looked up): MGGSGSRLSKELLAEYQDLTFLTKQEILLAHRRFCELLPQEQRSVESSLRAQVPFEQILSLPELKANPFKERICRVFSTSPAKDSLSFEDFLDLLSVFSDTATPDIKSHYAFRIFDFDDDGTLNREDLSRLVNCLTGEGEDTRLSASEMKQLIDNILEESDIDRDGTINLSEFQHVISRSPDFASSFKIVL

With `CO[C@@H]1[C@H](O)[C@@H](O[C@@H]2C[C@H]3CC[C@@H]4C(CC[C@]5(C)[C@@H](C6=CC(=O)OC6)CC[C@]45O)[C@@]3(C)[C@H](O)C2)O[C@H](C)[C@@H]1O` (some centres not stated), the Potency is 252 nM (active) in assay [1]; 89.3 nM (active) in assay [3]; 112 nM (active) with CRL-7250; 224 nM (active) in the assay on HEK293; 1780 nM (active) with HaCat; 199 nM (active) with C33A. Also, the Potency was 631 nM (active) in the assay on CAOV3; 1260 nM (active) in the assay on CASKI; 178 nM (active) in the assay on Es-2; 224 nM (active) in the assay with Hek293T; 891 nM (active) in the assay on JEG-3; 1000 nM (active) with OV90. Besides, the Potency in the assay with PA-1 was 199 nM (active); with Tov-21-G, 178 nM (active); with Tov112D, 89.1 nM (active). In addition, the Potency result in assay [2], in [4] and in [6] was “inactive” each time. For the same compound, the outcome in [5] was inactive. For the same compound, the max response in the assay on NIH3T3 is 3.09%.
In the case of `C/C=C(/C)C1C=CC2CC(C)CC(C)C2C1/C(O)=C1\C(=O)NC(CC(C)(O)C(=O)O)C1=O` (configuration not stated), the Potency entry (in [1]; in assay [3]; in assay [4]; in assay [6]; in the assay with C33A; with CASKI) was “inactive” each time. In addition, the Potency entry in the assay with Es-2, with Hek293T, with JEG-3, with OV90, in the assay with PA-1 and in the assay on Tov-21-G was “inactive” throughout. The Potency result in the assay with Tov112D is “inactive”. The outcome in assay [5] was “inactive [at 25.7 µM]”. The call in the assay with CRL-7250 was inactive. Further, the results for the max response in the assay with HEK293, in the assay on HaCat and in the assay with NIH3T3 were -1.39%, -6.03% and 1.49%, respectively.
Consider `C#CCO[C@H]1CN2CCC1CC2`, for which the Potency entry (in assay [1]; in [2]; in assay [3]; in assay [4]; in [6]; with C33A) was “inactive” throughout. The Potency result in the assay on CAOV3, in the assay with CASKI, with Es-2, in the assay with Hek293T, in the assay with JEG-3 and with OV90 was “inactive” in each case. For the same compound, the Potency result in the assay with PA-1, in the assay with Tov-21-G and in the assay on Tov112D was “inactive” in each case. The call in assay [5] was inactive. In addition, the max response was -0.287% in the assay on CRL-7250, -18.5% in the assay with HEK293, 2.85% with HaCat and 2.27% with NIH3T3.
Take `C[C@@H]1CCC/C=C/[C@H]2C[C@@H](O)C[C@@H]2[C@@H](O)/C=C/C(=O)O1`: the Potency in assay [1] is 164 nM (active); in [3], 290 nM (active); in the assay on CRL-7250, 206 nM (active); in the assay with HEK293, 920 nM (active); in the assay on HaCat it was 259 nM (active); with NIH3T3, 4110 nM (active). Also, the Potency was 891 nM (active) in the assay with C33A; 316 nM (active) with CAOV3; 1260 nM (active) with CASKI; 501 nM (active) in the assay on Es-2; 1000 nM (active) in the assay with Hek293T; 1000 nM (active) with JEG-3. Also, the Potency in the assay with OV90 was 316 nM (active); in the assay on PA-1, 447 nM (active); in the assay on Tov-21-G, 1120 nM (active); in the assay with Tov112D, 1000 nM (active). Also, the Potency entry in assay [2], in assay [4] and in assay [6] was “inactive” throughout. Moreover, in [5], the compound was classed as inactive.
Regarding `CC1CCCC(=O)CCC/C=C/c2cc(O)cc(O)c2C(=O)O1` (configuration not stated), the Potency entry (in [1]; in assay [2]; in [3]; in [4]; in [6]; with C33A) was “inactive” in each case. Besides, the Potency result with CAOV3, with CASKI, in the assay with Es-2, in the assay on Hek293T, in the assay on JEG-3 and in the assay on OV90 was “inactive” in each case. Moreover, the Potency result with Tov-21-G and with Tov112D was “inactive” each time. Moreover, the call in assay [5] was inactive. Also, the max response was 3.12% in the assay with CRL-7250, -3.13% with HEK293, 2.86% in the assay with HaCat and -2.03% in the assay on NIH3T3.
